Assay outcomes: PubChem, National Center for Advancing Translational Sciences (NCATS)
GCN5L2 inh – inhibitors of human GCN5L2 histone acetyltransferase; Q92830; GCN5L2 HAT assay, ThioGlo1 CoA-SH fluorescence; Potency, µM (highest dose often 58.9 µM), without a hit: at the top dose activity change, negative = inhibition, actives largely listed as inhibitors; 390,000 tested, 0.21% active; AID 504327
Target sequence (Q92830 whole entry, looked up): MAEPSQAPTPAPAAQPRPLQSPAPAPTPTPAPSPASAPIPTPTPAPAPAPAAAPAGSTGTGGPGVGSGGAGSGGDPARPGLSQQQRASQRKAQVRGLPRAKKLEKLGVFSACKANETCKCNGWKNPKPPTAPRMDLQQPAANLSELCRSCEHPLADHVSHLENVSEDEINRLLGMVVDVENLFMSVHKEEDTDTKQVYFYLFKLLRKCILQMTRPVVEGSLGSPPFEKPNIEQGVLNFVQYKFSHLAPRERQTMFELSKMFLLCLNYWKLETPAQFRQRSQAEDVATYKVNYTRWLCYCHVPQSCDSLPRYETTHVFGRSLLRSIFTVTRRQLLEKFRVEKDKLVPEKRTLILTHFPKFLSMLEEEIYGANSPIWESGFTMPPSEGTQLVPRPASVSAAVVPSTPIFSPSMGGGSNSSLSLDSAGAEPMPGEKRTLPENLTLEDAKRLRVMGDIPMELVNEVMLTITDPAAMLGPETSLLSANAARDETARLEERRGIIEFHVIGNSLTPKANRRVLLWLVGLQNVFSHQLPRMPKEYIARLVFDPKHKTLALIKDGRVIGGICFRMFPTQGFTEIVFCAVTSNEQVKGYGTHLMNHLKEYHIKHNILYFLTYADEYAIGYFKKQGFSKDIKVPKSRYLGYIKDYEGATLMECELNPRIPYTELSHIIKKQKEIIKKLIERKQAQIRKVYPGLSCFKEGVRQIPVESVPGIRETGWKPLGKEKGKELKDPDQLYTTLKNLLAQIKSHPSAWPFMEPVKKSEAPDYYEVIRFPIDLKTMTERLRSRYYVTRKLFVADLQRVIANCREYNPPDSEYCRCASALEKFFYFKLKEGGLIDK
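Compounds, pin-transferred from DMSO stocks, meet 20nM GCN5L2 for 15 min before the reaction begins with H3(1-25) peptide (75uM) and acetyl-CoA (70uM). Thiol-reactive ThioGlo1 reports CoA release over 20 min at room temperature.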
VDR inhibitor – vitamin D3 receptor (human) inhibition; P11473; VDR-SRC2-3 peptide fluorescence polarization, 2 h; Potency, µM, without a hit: max response, negative = inhibition, most hits filed as inhibitors; 400,000 tested, 0.93% active; AID 504847
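Inhibition of the VDR/SRC2-3 peptide interaction is quantified by fluorescence polarization. Compounds (23 nl, pintool) incubate with the reagents for 2 hours at ambient room temperature.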
TrxR1 substrate – is turned over as a substrate by rat TrxR1; 390,000 tested, 0.01% active; O89049; purified TrxR1 substrate turnover, NADPH consumption readout; AID 588456; Potency, µM (doses to about 114 µM), inactives show at the highest dose activity change, negative = substrate turnover; note: nearly all actives have a fitted effect of over 50% in size
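Rat TrxR1, dispensed at 90 nM, was prereduced with 400 uM NADPH (final) for 5 min at ~22 deg C, then incubated with compound 15 min before 400 uM selenite. A first-read NADPH fluorescence drop versus no-compound background flagged substrates.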
Sfp PPTase inh – inhibitors of Bacillus subtilis Sfp phosphopantetheinyl transferase. Q9F4F7. Biochemical Sfp PPTase activity, qHTS. Potency, µM, for inactives: largest response in the series, negative = inhibition, actives largely listed as inhibitors. 310,000 tested, 3.5% active. AID 1490;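 note: the enzyme is Sfp with the accession as filed and its product quenches rhodamine fluorescence; 0% = enzyme reaction without inhibitor and -100% = no enzyme wells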
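Fluorescence-quenching assay with 15 nM Sfp, 5 uM rhodamine-CoA and 12.5 uM BHQ-2-labelled ybbR peptide in pH 7.6 Hepes/MgCl2 buffer. Enzyme was pre-incubated with compound for 15 min at room temperature. Rate was taken from the 30-min fluorescence change (525/598 nm).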
TrxR1 inh – rat TrxR1 inhibition | O89049 | recombinant rTrxR1, NADPH fluorescence consumption, selenite substrate | Potency, µM (highest dose often 114 µM), for the others: at the top dose activity change, negative = inhibition, hits mostly inhibitors | 390,000 tested, 1% active | AID 588453; note: nearly all actives have a fitted effect of over 65% in size
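Rat TrxR1 (90 nM in the dispensed reagent) was pre-reduced with 400 uM NADPH for 5 min at room temperature, then incubated with compound for 15 min. After 400 uM selenite was added, NADPH fluorescence (Ex 340/Em 450 nm) was followed for 8 min.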
GLS inh – blocks human kidney-isoform glutaminase activity; O94925; GLS enzymatic activity, qHTS titration; Potency, µM (highest dose often 45.5 µM), for inactives: at the top dose activity change, negative = inhibition, actives largely listed as inhibitors; 410,000 tested, 0.21% active; AID 624170
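Assay buffer: 45 mM KH2PO4 pH 8.2, 0.02% Tween-20. hKGA acts on L-glutamine (1 mM solution added); product glutamate is reported by an oxidase/peroxidase Amplex Red coupling, with fluorescence taken at baseline and 30 min.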
Starred values were filed as active, the others as inactive; i = inactive; ? = inconclusive; . = no result given; ! = not active in a repeat; [ ] = another dose, or the depositor's remark. This is a sample that favours compounds with a hit; in the whole collection about 3.8% have one here. Calls come from the whole dose curve; as a rule, active = well fitted curve in the direction sought with a large enough effect; inconclusive = small, poorly fitted or top-dose-only effect, or another doubt; inactive = no such curve, though single readings can be large; an effect the other way counts as inactive or inconclusive. Unless noted, % is set by controls: 0 for no effect and ±100 for the full control effect; potency is the fitted concentration of half-maximal effect.

SMILES	GCN5L2 inh	VDR inhibitor	TrxR1 substrate	Sfp PPTase inh	TrxR1 inh	GLS inh
Oc1c(C(c2ccccn2)N2CCCCC2)cc(Cl)c2cccnc12 (configuration not stated)	-4.2%	?	-1.7%	4.8%	?	7.4%
Nc1[nH]nc2ncc3cc4ccccc4nc3c12	-0.7%	-0.8%	-9.1%[57.1 µM]	35.5µM*	25.7%[57.1 µM]	-10.6%
O=C1CC(N2CCC(Cc3ccccc3)CC2)C(=O)N1CCc1ccccc1 (configuration not stated)	-5.5%[0.501 µM]	-2.1%	0.5%	56.2µM*	31.6µM*	18.1%
Cc1cc(Cl)ccc1OCC(=O)N1CC(C)CC(C)C1 (configuration not stated)	-1.5%	-1.8%	-4.0%	6.2%	0.2%	6.6%
O=c1oc2ccccc2c(N2CCCCC2)c1CN1CCCCC1	0.7%	-8.4%	-0.3%	-8.9%	25.1µM*	5.8%
Cc1nc(N)sc1-c1csc(Nc2ccccn2)n1	-5.6%	-2.2%	8.2%[57.1 µM]	56.2µM*	-7.3%[57.1 µM]	29.2%
NC(Cc1ccc(O)c(O)c1)C(=O)O (configuration not stated)	.	.	.	-80.9%	.	.
CC/C=C\C/C=C\C/C=C\CCCCCCCCCC(=O)O	6.3%	-21.3%	.	10.4%	.	.
CCc1cc(C(=O)OC)c(NC(=O)CC2Nc3cc(C)c(C)cc3NC2=O)s1 (configuration not stated)	0.8%	-15.2%	-1.2%	20.5%	3.5%	-7.9%
CCCCCCCCCCCCCCCC(=O)N[C@@H](COP(=O)(O)O)C(=O)O	1.58µM*	12.6µM*	.	-9.4%	.	.
COc1ccc2c(c1)c1ncn(Cc3ccco3)c(=O)c1n2C	?	0.1%	148.2%[57.1 µM]	17.8µM*	0.8%[57.1 µM]	5.3%
CSc1ccc(S(=O)(=O)N2CCN(Cc3ccc4c(c3)OCO4)CC2)cc1	-3.4%	-11.1%	-4.3%[57.1 µM]	0.8%	14.3%[57.1 µM]	-0.9%
COc1cccc(/C=N/Nc2cc(Cl)nc(C)n2)c1O	0.7%	9.8%	-6.4%	-1.7%	0.0%	-3.5%
O=C1NC(=S)NC1=Cc1ccc2c(c1)CCC2	.	-19.6%	-7.5%[57.1 µM]	.	3.1%[11.4 µM]	-0.9%
CCCOc1ccc(C(=O)Nc2ccc(NC(=O)c3ccccc3)c(C)c2)cc1	1.8%	13.4%	83.9%	.	42.8%	0.3%
Cc1ccc(NC(=O)C(=O)NCC(c2ccc3c(c2)OCO3)N2CCN(C)CC2)c(C)c1 (configuration not stated)	3.1%	-4.2%	3.8%[57.1 µM]	.	28.0%[57.1 µM]	7.0%
CCCCN1C(=O)/C(=C(/C#N)C(=O)N2CCCC2)c2ccccc21	9.0%	44.7µM*	-3.3%	-7.6%	19.6%	1.1%
CCC(=O)NC(c1ccc(C)cc1)c1cc([N+](=O)[O-])c2cccnc2c1O (configuration not stated)	0.8%	-5.9%	?	?	-32.9%	12.7%
COc1ccc(CCNC(=O)CCCn2c(SCC#N)nc3ccccc3c2=O)cc1OC	2.1%	10.6%	4.8%	12.0%	7.2%	-7.9%
O=C(N/N=C/c1c[nH]c2ccccc12)c1cc(Cl)ccc1O	-14.7%	32.7%	-7.8%	10.4%	10.2%	26.3%
COC(=O)/C=C1/SC(=NC(=O)c2ccc(Cl)cc2)NC1=O	.	?	-3.5%	.	3.0%	-1.5%
NC(=S)Nc1ccc(S(=O)(=O)c2ccc(NC(N)=S)cc2)cc1	1.4%	-13.2%	9.4%[57.1 µM]	3.2%	-0.6%[57.1 µM]	-19.9%
Cc1cccc(NC(=S)NCc2ccc(F)cc2)c1C	-2.9%	-12.7%	10.6%[57.1 µM]	19.3%	21.4%[57.1 µM]	-6.8%
O=C(Cn1cc(S(=O)(=O)Cc2ccccc2F)c2ccccc21)N1CCOCC1	-2.5%	-23.6%	-1.5%	-16.2%	7.0%	0.0%
Cc1nnc(SC2CC(=O)N(c3ccccc3)C2=O)s1 (configuration not stated)	-5.6%	14.9%	6.3%[57.1 µM]	35.5µM*	?	-3.6%
SMILES	GCN5L2 inh	VDR inhibitor	TrxR1 substrate	Sfp PPTase inh	TrxR1 inh	GLS inh
O=C(NC(=S)Nc1ccc(-c2ccc(CO)o2)cc1)c1cccs1	-13.9%	0.3%	-2.1%	8.91µM*	?	-16.2%
Cc1cccc(NCCC(=O)c2ccc(Br)cc2)c1	0.9%	-10.6%	-3.4%	0.9%	25.1µM*	-4.2%
Cc1oc(=O)c(NC(=O)c2ccccc2)cc1C(=O)c1ccccc1	-12.4%	17.8µM*	-7.5%	15.8µM*	39.8µM*	12.9%
Cc1ccc(Cn2c(=N)n(CC(O)COc3ccccc3)c3ccccc32)cc1 (configuration not stated)	-2.2%	-15.1%	-2.4%	22.4µM*	7.0%	1.2%
Cc1ccc(N2CCN(C(=O)c3cn(C)c4ccc(S(=O)(=O)N5CCC(C)CC5)cc4c3=O)CC2C)cc1 (configuration not stated)	-9.2%	4.2%	-3.1%	.	20.5%	14.5%
N#CC1=C2SCC(O)(c3ccccc3)N2C(=O)CC1c1ccccc1F (configuration not stated)	-7.8%	9.3%	-4.8%	50.1µM*	-7.5%	-2.3%
Cc1ccc(CS(=O)(=O)c2cn(CC(=O)N3CCOCC3)c3ccccc23)cc1	?	3.3%	-9.9%	56.2µM*	-1.3%	0.8%
Cc1ccc(C(=O)NCc2ccco2)cc1S(=O)(=O)Nc1cccc(C)c1C	-0.7%[0.501 µM]	6.6%	-5.0%	-11.1%	79.4µM*	-1.4%
O=C(CN(Cc1ccccc1)C(=O)CSc1nnc(COc2ccccc2)o1)NC1CCCC1	-7.9%	-1.4%	-4.3%	79.4µM*	-10.7%	-7.5%
CCOC(=O)N1CCN(C(=O)c2ccc3c(c2)N(CC)CCS3)CC1	-21.1%	-16.5%	13.4%	50.1µM*	6.8%[57.1 µM]	19.0%
S=C(c1ccc(-c2ccccc2Cl)o1)N1CCOCC1	-18.9%	-62.4%	-14.3%	14.1µM*	-12.0%	-4.6%
CCC(C)NC(=O)c1ccc2nc(-c3ccco3)c(-c3ccco3)nc2c1 (configuration not stated)	.	50.1µM*	-9.5%	.	2.82µM*	.
CCCCOCCCNC(=O)N[C@@H](CC(C)C)C(=O)O	?	2.5%	9.4%	18.6%	26.5%	13.5%
COc1cc(NC(=S)NCCc2ccc(S(N)(=O)=O)cc2)c(OC)cc1Cl	-12.6%	-21.9%	3.0%	15.8µM*	-19.4%	4.3%
CCOc1ccc(N2CC(C)Cn3c2nc2c3c(=O)n(CC(=O)O)c(=O)n2C)cc1 (configuration not stated)	-5.2%	3.6%	-6.3%	.	3.0%	?
